# Compound activity (PubChem BioAssay)
# Shown are actives, neighbours in structure and some others; about 5.9% of the full set was active somewhere.
# GLP-1R agonist = qHTS of GLP-1 Receptor Agonists; Potency, µM (doses to about 45.6 µM), most hits filed as activators; Glucagon-like peptide 1 receptor (Homo sapiens), P43220; 380,000 tested, 0.007% active; HEK293 GLP-1R CRE-luciferase, luminescence, 4-6 h; cells express a hypersensitive GLP-1R form
# RORg inh = qHTS for inhibitors of ROR gamma transcriptional activity. Nuclear receptor ROR-gamma (Mus musculus), P51450. Drosophila S2 Gal4-RORgamma UAS-luciferase reporter, 20 h. Potency, µM (doses to about 53.6 µM), most hits filed as inhibitors. 310,000 tested, 5.4% active; further: nearly all actives have a fitted effect of over 60% in size
# Target sequence (P51450 whole entry, looked up, the tested form may be a part): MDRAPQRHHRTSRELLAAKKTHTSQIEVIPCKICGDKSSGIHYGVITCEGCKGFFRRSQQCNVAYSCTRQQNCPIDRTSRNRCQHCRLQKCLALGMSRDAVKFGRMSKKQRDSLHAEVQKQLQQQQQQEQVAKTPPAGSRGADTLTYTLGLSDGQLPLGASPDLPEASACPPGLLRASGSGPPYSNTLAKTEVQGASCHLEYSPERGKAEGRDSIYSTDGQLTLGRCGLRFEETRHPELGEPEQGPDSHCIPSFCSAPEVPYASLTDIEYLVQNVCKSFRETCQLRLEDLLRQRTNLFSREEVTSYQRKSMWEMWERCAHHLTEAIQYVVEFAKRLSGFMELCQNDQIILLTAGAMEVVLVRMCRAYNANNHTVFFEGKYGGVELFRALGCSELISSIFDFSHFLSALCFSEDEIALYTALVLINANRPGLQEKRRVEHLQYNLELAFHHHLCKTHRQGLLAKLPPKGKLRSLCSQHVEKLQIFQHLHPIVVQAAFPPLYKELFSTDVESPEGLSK
#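 Using a luciferase readout, inhibitors were identified by reduced reporter activity in Drosophila cells coexpressing a copper-inducible Gal4–ROR gamma fusion and UAS-driven Photinus luciferase, incubated 20 hr after 700 uM copper sulfate.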
# GLP1R cytotox = qHTS of GLP-1 Receptor Inverse Agonists: Cytotox Screen. 410,000 tested, 0.13% active. HEK293 cAMP-luciferase reporter cells, luminescence, 24 h. Potency, µM (titrated, usually from 38.3 µM), hits mostly inhibitors. AID 624418, 2012;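 further: loss of luciferase light is scored as toxicity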
#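 To flag toxic compounds, the library was rerun on cells for 24 hr at 37 deg C and 5% CO2. Viability-linked luminescence was captured 12 min after adding luciferase detection reagent.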
# GLP-1R inv ag = qHTS of GLP-1 Receptor Inverse Agonists (Inhibition Mode). Glucagon-like peptide 1 receptor (Homo sapiens), P43220. 410,000 tested, 1.6% active. Potency, µM (doses to about 38.3 µM), hits mostly inhibitors. HEK293 GLP-1R CRE-luciferase, luminescence, 24 h; GLP-1R form is constitutively active; further: nearly all actives have a fitted effect of over 55% in size
#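 Constitutively active GLP-1R drives a cAMP-responsive luciferase in stably transfected HEK293 cells; test compounds are added after overnight (12 h) attachment and left 24 hr, and signal loss in luminescence marks inhibition.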
# Gal4-VP16 FLuc = VP16 counterscreen qHTS for inhibitors of ROR gamma transcriptional activity. Drosophila S2 Gal4-VP16 UAS-luciferase, luminescence, 20 h. Potency, µM (series often up to 53.6 µM), actives largely listed as inhibitors. 310,000 tested, 3.5% active. AID 2546, 2010;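 further: Gal4-VP16 expression switched on by copper sulfate through the metallothionein promoter; nearly all actives have a fitted effect of over 50% in size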
# Numbers stand for hits; i = inactive; ? = inconclusive; nt = no result given; [ ] = remark or other dose. The call rests on the fitted dose curve; in most records, active means well fitted curve in the direction sought with a large enough effect; inconclusive means small, poorly fitted or top-dose-only effect, or another doubt; inactive means no such curve, though single readings can be large; an effect the other way counts as inactive or inconclusive.
SMILES,GLP-1R agonist,RORg inh,GLP1R cytotox,GLP-1R inv ag,Gal4-VP16 FLuc
Cc1cc(C)nc(SSc2nc(C)cc(C)n2)n1,i,5.6µM,?,?,6.3µM
CC1=C(C(=O)OCc2ccccc2)C(c2ccc(Cl)cc2)NC(=O)N1CCCC(=O)O (stereo not drawn),i,15.8µM,i,i,i
C=CCNC(=S)NNC(=O)c1cccnc1,i,?,i,i,i
Cc1ccccc1CN1C(=O)c2ccccc2Sc2ccc(C(=O)OCc3ccco3)cc21,i,nt,i,?,nt
CS(=O)(=O)N1CCC2(CCN(Cc3ccncc3)CC2)CC1,nt,i,nt,nt,i
Oc1ccc(Br)cc1-c1cc(-c2ccccc2F)[nH]n1,i,1.8µM,i,?,3.5µM
O=C(N/N=C/c1ccc(OCc2ccc(F)cc2)cc1)c1ccccc1,i,i,i,i,i
C/C(=N\NC(=S)NCc1ccccc1)c1ccc(C(C)(C)C)cc1,i,1µM,i,?,1.4µM
Cc1ccc(C)c(NC(=S)N/N=C/C(C)c2ccccc2)c1 (stereo not drawn),i,0.56µM,?,i,7.1µM
COc1ccc(-c2c(C3C4C=CCC(C)C4C(=O)N3Cc3ccccc3)ccc3ccccc23)cc1 (stereo not drawn),nt,i,nt,nt,i
COc1ccccc1NC(=S)NNC(=O)c1c(Cl)c(C)nn1C,i,1.6µM,i,i,?
Clc1ccccc1C1=Nn2c(nnc2-c2ccncc2)SC1,i,i,i,1.12µM,i
COCCCn1c(-c2ccc(Cl)cc2)n[nH]c1=S,i,17.8µM,i,i,12.6µM
CCn1nc(C(=O)Nc2nc3ccccc3[nH]2)c2ccccc2c1=O,i,11.2µM,i,i,?
Nc1nonc1-n1nnc(C(=O)N/N=C/c2ccncc2)c1CSc1ccccc1,i,i,i,?,?
CC(C)ON(CC(=O)NO)S(=O)(=O)c1ccc(-c2ccccc2)cc1,nt,i,nt,nt,i
O=C(NNC(=O)c1cc(-c2ccncc2)nc2ccccc12)c1cccc(Cl)c1,i,nt,i,i,nt
CCN(CC)c1ccc(NC(=O)Cn2c3ncccc3c(=O)n2-c2ccccc2)c(C)c1,nt,nt,i,i,nt
CCOC(=O)/C(=N/Nc1ccc(OC)cc1)Sc1nnc(CCc2ccccc2)n1-c1ccccc1,i,7.1µM,i,?,?
CCc1ccccc1NC(=O)C(=O)NCCc1sc(-c2cccc(F)c2)nc1C,nt,nt,i,i,nt
Cc1ccc(-c2n[nH]c(=S)n2/N=C\c2ccco2)cc1,i,6.3µM,i,i,5.6µM
C=CCSc1cc(C)nc2c(-c3ccccc3)c(C)nn12,?,?,?,?,i
NC(=O)CC(NC(=O)c1ccccc1)c1ccc(N2CCN(c3ccccc3)CC2)c([N+](=O)[O-])c1 (stereo not drawn),i,?,i,?,?
COCCCNC(=O)C1CCCN(S(=O)(=O)c2ccc3c(c2)oc(=O)n3C)C1 (stereo not drawn),i,nt,i,i,nt
C/C=C1\COC(C(=O)NCCN2CCOCC2)(C(F)(F)F)C=C1C=C(C)C (stereo not drawn),nt,i,nt,nt,i
SMILES,GLP-1R agonist,RORg inh,GLP1R cytotox,GLP-1R inv ag,Gal4-VP16 FLuc
O=C(CN1CCN(S(=O)(=O)c2ccc(Br)cc2)CC1)N/N=C/c1ccc(Br)s1,i,6.31µM,?,?,8.91µM
NNC(=O)c1cc2ccccc2cc1NS(=O)(=O)c1ccccc1,i,20µM,i,i,?
Cc1cc(C)cc(OCCSc2nc3ccc(NC(=O)c4cccs4)cc3s2)c1,nt,nt,i,10µM,nt
O=C(N/N=C/c1cccc(C(F)(F)F)c1)c1ccc(O)cc1,i,1.1µM,i,i,?
COc1cccc(-n2ccn(CC(=O)Nc3ccccc3F)c(=O)c2=O)c1,nt,nt,i,i,nt
O=C(NCc1ccco1)C1CCN(C(=O)N2CCOc3ccccc32)CC1,nt,nt,i,i,nt
S=c1[nH]c2cc(-c3ccccc3)ccc2o1,i,10µM,i,i,13µM
CC(C)=NNc1nc(-c2ccccc2)cs1,i,?,i,?,i
CCOc1ccc(CCNC(=O)c2sc3nc4n(c(=O)c3c2C)CCCC4)cc1,nt,nt,i,i,nt
Cc1ccc(NC(=O)C(C)Oc2ccccc2)cc1S(=O)(=O)N1CCCCCC1 (stereo not drawn),i,nt,i,13µM,nt
CCNC(=O)c1c(NC(=O)c2cc(=O)c3ccc(C)c(C)c3o2)sc2c1CCCC2,nt,nt,i,i,nt
COc1ccc(-n2c(C)cc(/C=C3/SC(=S)N(C)C3=O)c2C)cc1,i,i,i,i,?
Cc1[nH]n(-c2ccccc2)c(=O)c1/C=C1\C=NN=C1c1ccccc1,i,11µM,?,i,?
COc1cc(Br)c(C[N+]2(CCOCCC3CCC4CC3C4(C)C)CCOCC2)cc1OC (stereo not drawn),i,nt,nt,nt,nt
COc1ccc(Cl)cc1NC(=O)c1c(NCc2cccnc2)sc2c1CCC(C)C2 (stereo not drawn),nt,nt,i,i,nt
Cc1ccc(Nc2nc(C)cc(C)n2)c(C(=O)O)c1,nt,nt,i,i,nt
CCN(CC)CC(=O)N1c2ccccc2Sc2ccccc21,i,i,i,i,i
COc1ccc(CNC(=O)CN(c2cc(C(F)(F)F)ccc2Cl)S(C)(=O)=O)cc1,i,nt,i,i,nt
CN(C)c1ccc(CNC(=O)c2ccc3c(c2)N(C)C(=O)C2CCCCN32)cc1 (stereo not drawn),nt,nt,i,i,nt
COc1ccc(C2=CC(c3ccc(OC)c(OC)c3)NC(=S)N2)cc1 (stereo not drawn),i,?,i,i,i
Nc1cc(S(=O)(=O)Nc2ccccc2Cl)ccc1N1CCOCC1,i,?,i,i,?
O=C(Nc1cccc(OC(F)(F)F)c1)C1Cc2c(-c3ccccc3Oc3ccccc3)ccnc2O1 (stereo not drawn),i,nt,i,13µM,nt
CCc1ccc(NCc2cc3ccc(OC)cc3n(CC(=O)Nc3ccc(C(C)C)cc3)c2=O)cc1,i,nt,i,i,nt
COc1ccccc1CNC(=O)CCCn1c(=O)c2ccccc2n(CC(=O)Nc2c(C)cc(C)cc2C)c1=O,i,nt,i,i,nt
CC(=O)c1ccc(N2CCN(C(=O)c3cc4ccc5cccnc5c4[nH]3)CC2)cc1,nt,nt,i,i,nt
SMILES,GLP-1R agonist,RORg inh,GLP1R cytotox,GLP-1R inv ag,Gal4-VP16 FLuc
O=c1c2cc(N3CCOCC3)ccc2[nH]c(=S)n1CCc1ccccc1,i,2µM,i,i,3.2µM
O=C(NNC(=S)NC(=O)c1ccccc1Cl)c1cccc([N+](=O)[O-])c1,i,?,i,i,?
Cc1cnc(NC(=O)c2cc3c(s2)CCCC3)s1,i,2µM,?,?,7.1µM
Nc1ccc(-c2ccc(N)c(C(=O)O)c2)cc1C(=O)O,i,i,i,i,i
CCCC(=O)NC(c1ccc(OC)cc1)c1ccc2cccnc2c1O (stereo not drawn),i,1.8µM,?,?,4.5µM
Cn1c(/C=C/c2ccc(Cl)cc2)c([N+](=O)[O-])c(=O)n(C)c1=O,i,?,?,0.79µM,i
